From a collection of fitness landscapes (doi:10.1016/j.celrep.2020.107928)
In all, about 81,000 sequences were measured (“one-hybrid fitness for binding NBS DNA”: median about -0.1, highest 2% from about 0.36 on). Only a selection was taken, and the highest values are over-represented in it overall.

B1: Caulobacter ParB omega fusion; a variant is named by its letters at X, in order, B8GW30 (parent)
chain: MESVVVGEPGMSEGRRGLGRGLSALLGEVDAAPAQAPGEQLGGSREAPIEILQRNPDQPRRTFREEDLEDLSNSIREKGVLQPILVRPSPDTAGEYQIVAGERAWRAAQRAGLKTVPIMVRELDDLAVLEIGIIENVQRADLNVLEEALSYKVLMEKFERTQENIAQTIGKSXSHVANXMRLLXLPDEVQSYLVSGELTAXHARAIAAAADPVALAKQIIEGGLSVRETEALARKAPNLSAGKSKGGRPPRVKDTDTQALESDLSSVLGLDVSIDHRGSTGTLTITYATLEQLDDLCNRLTRGI

Variants of: B1
Test: one-hybrid fitness for binding NBS DNA (the Noc-binding site; scaled: cognate 1, non-cognate 0); higher = stronger binding
Settings: with NBS DNA site
Procedure, shortened: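 Fitness is the rescaled log change in variant-to-wild-type read ratio, measured by Illumina sequencing of plasmids before and after bacterial one-hybrid selection. The scale puts cognate at 1 and non-cognate at 0. Selection of Caulobacter ParB libraries, four specificity codons randomised, took place in E. coli USO with a HIS3 reporter, site 19 bp from the promoter, over 48 hours at 37°C on M9-minus-histidine with 0.1 mM IPTG and 5 mM 3-AT.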

Variant | one-hybrid fitness for binding NBS DNA
LARA | ≤ 0.2
ELER | ≤ 0.2
PWIR | ≤ 0.2
MRID | ≤ 0.2
CPAI | ≤ 0.2
RRAK | 0.254
RRAS | 0.655
RRAP | ≤ 0.2
RIPR | ≤ 0.2
RILR | 0.27
RIHH | ≤ 0.2
RIQD | ≤ 0.2
RIHR | 0.477
RISR | 0.386
RISN | ≤ 0.2
RIYR | 0.377
RIQR | 0.38
RISD | ≤ 0.2
RIQH | ≤ 0.2
RIHP | ≤ 0.2
PALM | ≤ 0.2
HPME | ≤ 0.2
PIEV | ≤ 0.2
KSHW | ≤ 0.2
VSAN | ≤ 0.2

Variant | one-hybrid fitness for binding NBS DNA
EYDR | ≤ 0.2
AMER | ≤ 0.2
ITVP | ≤ 0.2
GPTF | ≤ 0.2
TCYM | ≤ 0.2
RGSS | ≤ 0.2
WTNW | ≤ 0.2
HPYT | ≤ 0.2
GAIA | ≤ 0.2
RIIR | ≤ 0.2
RIGH | ≤ 0.2
RIRR | 0.638
RIWM | ≤ 0.2
RIWN | ≤ 0.2
RIWR | 0.367
RIRH | 0.333
RIGD | ≤ 0.2
RIGR | 0.441
ISCL | ≤ 0.2
YPMG | ≤ 0.2
GWYC | ≤ 0.2
RPAE | ≤ 0.2
HFNL | ≤ 0.2
RVWR | 0.248
RVQS | 0.357

Variant | one-hybrid fitness for binding NBS DNA
RVAH | ≤ 0.2
RVQH | ≤ 0.2
RVAR | 0.396
RVQR | 0.415
RVRR | 0.626
RVFR | 0.34
RVYR | 0.359
TANR | ≤ 0.2
ERVW | ≤ 0.2
TLWC | ≤ 0.2
KAYA | ≤ 0.2
QKVQ | 0.268
QKKE | 0.283
QKKI | 0.337
QKKH | 0.619
QKKQ | 0.384
QKVH | ≤ 0.2
QKKG | 0.332
QKKS | 0.662
QKHQ | ≤ 0.2
QKKP | 0.26
QKKN | 0.42
QKKD | 0.211
FAHG | ≤ 0.2
SLHE | ≤ 0.2

Variant | one-hybrid fitness for binding NBS DNA
RHIK | ≤ 0.2
GTLP | ≤ 0.2
PPRN | ≤ 0.2
SIAA | ≤ 0.2
YQPS | ≤ 0.2
KTAW | ≤ 0.2
CMYT | ≤ 0.2
DGST | ≤ 0.2
AMAP | ≤ 0.2
QKRG | 0.335
QKYS | 0.43
QKRN | 0.37
QKDS | 0.332
QKQP | ≤ 0.2
QKYN | ≤ 0.2
QKQD | ≤ 0.2
QKIS | 0.278
QKQS | 0.458
QKPS | ≤ 0.2
QKNS | 0.539
QKNP | ≤ 0.2
DCTY | ≤ 0.2
IHHC | ≤ 0.2
WGKE | ≤ 0.2
WAWT | ≤ 0.2

Variant | one-hybrid fitness for binding NBS DNA
MWRS | ≤ 0.2
MATS | ≤ 0.2
CSVV | ≤ 0.2
GFNG | ≤ 0.2
QKCS | 0.419
GKLS | ≤ 0.2
QKAP | ≤ 0.2
GKLH | 0.366
QKHD | ≤ 0.2
QKCN | ≤ 0.2
QKAS | 0.498
QKHS | 0.494
QKAN | ≤ 0.2
GKLD | ≤ 0.2
QKHH | 0.205
QKCH | ≤ 0.2
SLNQ | ≤ 0.2
VERV | ≤ 0.2
NEQT | ≤ 0.2
RMDV | ≤ 0.2
RYAC | ≤ 0.2
YPLD | ≤ 0.2
IQMR | ≤ 0.2
QKRF | 0.258
GWLS | ≤ 0.2

Variant | one-hybrid fitness for binding NBS DNA
QKLS | 0.392
GWLI | 0.404
GWLP | ≤ 0.2
QKRH | 0.579
QKSH | 0.241
QKLD | ≤ 0.2
QKRD | 0.268
QKLH | 0.246
QKSS | 0.449
QKSP | ≤ 0.2
YTAV | ≤ 0.2
HGTI | ≤ 0.2
VPLE | ≤ 0.2
AYGD | ≤ 0.2
RKKE | ≤ 0.2
KHKY | ≤ 0.2
QKRP | 0.261
QKGD | ≤ 0.2
QKGS | 0.465
QKRI | 0.301
QKDD | ≤ 0.2
QKDH | 0.521
QKRS | 0.677
QKGH | 0.228
QKNH | 0.286

Variant | one-hybrid fitness for binding NBS DNA
MPKT | ≤ 0.2
RGWG | ≤ 0.2
DTNG | ≤ 0.2
IIGR | ≤ 0.2
VAWT | ≤ 0.2
RYQS | 0.386
RYRS | 0.572
RYSH | ≤ 0.2
RYST | 0.452
RYSN | ≤ 0.2
RYSS | 0.437
RYQH | ≤ 0.2
RYSC | ≤ 0.2
RYRN | ≤ 0.2
RYQD | ≤ 0.2
RYSG | ≤ 0.2
RYRD | ≤ 0.2
MMDT | ≤ 0.2
HANR | ≤ 0.2
IMHC | ≤ 0.2
VAPN | ≤ 0.2
GWLG | ≤ 0.2
KQKS | ≤ 0.2
FLVG | ≤ 0.2
LDND | ≤ 0.2

Variant | one-hybrid fitness for binding NBS DNA
SIIL | ≤ 0.2
AHHA | ≤ 0.2
SHVW | ≤ 0.2
CFRT | ≤ 0.2
RYND | ≤ 0.2
RYNS | 0.497
RYDS | ≤ 0.2
RYWS | ≤ 0.2
RYHN | ≤ 0.2
RYIS | ≤ 0.2
RYCH | ≤ 0.2
RYCS | 0.395
RYHD | ≤ 0.2
RYCP | ≤ 0.2
RYHS | 0.441
RYYS | 0.371
EYQC | ≤ 0.2
RKSA | 0.284
PEMV | ≤ 0.2
LCRH | ≤ 0.2
